# HT1080 IDH1KD tx: qHTS for induction of synthetic lethality in tumor cells producing 2HG: qHTS for the HT-1080-IDH1KD cell line; actives 2% (n = 360,000); Potency, µM (doses to about 46.1 µM), without a hit: at the highest dose activity, negative = toxicity, actives largely listed as cytotoxic; HT-1080 IDH1 knockdown viability, ATP luminescence, 48 h;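 also: 0% = DMSO wells and -100% = cell-free medium wells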
#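 Viability of IDH1-knockdown HT-1080 fibrosarcoma cells was assessed by CellTiter-Glo after 48 h at 37 °C with titrated compound; concentration-effect curves were classified by fit quality and response size.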
# KB-3-1 cytotox: qHTS assay for MDR1-selective chemotherapeutics: Primary screen using the parental adenocarcinoma cell KB-3-1. actives 1.4% (n = 400,000). KB-3-1 viability, CellTiter-Glo ATP luminescence, 72 h. AID 1347075, 2019. Potency, µM (doses to about 46.1 µM), hits mostly cytotoxic; also: nearly all actives have a fitted effect of over 60% in size
#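 Cells are dispensed, compounds pinned in, plates held at 37 °C for 72 h, then CellTiter-Glo is added and luminescence read after 10 minutes. Cell line: parental KB-3-1 in phenol-red-free DMEM, 10% FBS.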
# HT1080-NT tox: qHTS for induction of synthetic lethality in tumor cells producing 2HG: qHTS for the HT-1080-NT fibrosarcoma cell line; AID 686970, 2013; Potency, µM (top dose mostly 46.1 µM), inactives show top-dose activity, negative = less viability, hits mostly cytotoxic; actives 1.6% (n = 360,000); HT-1080-NT fibrosarcoma viability, CellTiter-Glo ATP luminescence, 48 h;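 also: NT is the 2HG producing partner of a matched IDH1 knockdown line; 0% = DMSO-treated cells and -100% = media-only wells without cells; nearly all actives have a fitted effect of over 55% in size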
#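 Fibrosarcoma NT cells, 750 per well in 5% FBS RPMI, were exposed to compound for 48 hours. Viability: CellTiter-Glo luminescence.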
# KB-V1 cytotox: qHTS assay for MDR1-selective chemotherapeutics: Primary screen using the drug-selected MDR subline cells KB-V1; Potency, µM (doses to about 46.1 µM), hits mostly cytotoxic; KB-V1 MDR cells viability, CellTiter-Glo, 72 h; actives 3.4% (n = 400,000); also: nearly all actives have a fitted effect of over 60% in size
#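 Compound-treated KB-V1 multidrug-resistant cells, 72 h, 37 degrees C; viability by CellTiter-Glo. Fitted qHTS curves give the values.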
# DT40 TDP1 no CPT: qHTS for Inhibitors of human tyrosyl-DNA phosphodiesterase 1 (TDP1): qHTS in cells in absence of CPT; Potency, µM (highest dose often 46.2 µM), inactives show at the top dose activity change, negative = growth inhibition, actives largely listed as inhibitors; DT40 Tdp1-/- hTDP1 cells, no CPT, ATP luminescence, 48 h; actives 15% (n = 420,000); also: nearly all actives have a fitted effect of over 55% in size
#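 A cellular qHTS used chicken DT40 cells lacking endogenous Tdp1 but carrying stably transfected human TDP1. Compounds were applied without camptothecin, and cell growth kinetics were judged by ATP-dependent luminescence after ≥48 hr.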
# DT40 TDP1 CPT: qHTS for Inhibitors of human tyrosyl-DNA phosphodiesterase 1 (TDP1): qHTS in cells in presence of CPT; Potency, µM (highest dose often 46.2 µM), for the others: top-dose activity change, negative = growth inhibition, actives largely listed as inhibitors; chicken DT40 Tdp1-/-;hTDP1 cells + 20 nM CPT, ATP luminescence, 48 h; actives 12% (n = 420,000); also: nearly all actives have a fitted effect of over 55% in size
#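 Cell growth measured by CellTiter-Glo luminescence after a minimum 48 h, 37 C compound exposure with 20 nM CPT in Tdp1-knockout DT40 cells stably expressing hTDP1, seeded 400/well; qHTS titration format.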
# * hit, by the source's call; i = inactive; u = inconclusive; x = no result shown; ! = repeats disagree; [ ] = dose if it differs, or a comment. Shown are actives, neighbours in structure and some others; about 19% of the full set was active somewhere. Calls follow the shape of the dose curve; as a rule, active = well fitted curve in the direction sought with a large enough effect; inconclusive = small, poorly fitted or top-dose-only effect, or another doubt; inactive = no such curve, though single readings can be large; an effect the other way counts as inactive or inconclusive. Unless noted, % is scaled to controls: 0 for no effect and ±100 for the full control effect; potency is read from the fitted curve at half-maximal effect.
SMILES,HT1080 IDH1KD tx,KB-3-1 cytotox,HT1080-NT tox,KB-V1 cytotox,DT40 TDP1 no CPT,DT40 TDP1 CPT
COC(=O)C1=C(c2ccccc2OCc2ccccc2)C[C@@H]2CC[C@H]1N2C(=O)NCc1ccc([N+](=O)[O-])cc1,u,u,u,i,u,23µM*
Cc1ccccc1Cn1cnc2c(oc3ccccc32)c1=O,-14%,i,-9%,u,u,u
O=c1c2ccccc2nc(/C=C/c2ccc(O)cc2)n1-c1cccc(O)c1,u,i,-22%,i,u,u
COc1cc(O)cc2c1cc([N+](=O)[O-])c1c(C(=O)O)cc3c(c12)OCO3,0%,i,-1%,i,u,-1%
O=C(Nc1cccc(F)c1)N1CCC2(CC1)CCN(C(=O)Oc1ccccc1)CC2,x,x,x,x,23µM*,u
CCC(=NCCc1c[nH]c2ccccc12)c1c(O)n(-c2ccc(C)cc2)c(=O)[nH]c1=O,-12%,i,3%,21µM*,u,u
CC12CC[C@H]3[C@@H](CCC4(O)C[C@H](O)CCC34/C=N/NC(=O)c3ccccc3F)C1(O)CCC2C1=CC(=O)OC1 (stereo partly specified),u,18µM*,-12%,i,21%,2%
CCc1ccc(NC(=S)NC2CC3CCC(C2)N3Cc2ccco2)cc1 (stereo unspecified),u,i,u,u,23µM*,18µM*
O=C1NC(=O)C(Cc2ccccc2)(Cc2ccccc2)C(=O)N1Cc1ccccc1,u,u,u,16µM*,u,23µM*
CC12CC(=O)C3C(CCC4CC(=O)C=CC43C)C1CCC2=O (stereo unspecified),16%,i,15%,i,u,-21%
CCCn1c(C(=O)c2ccccc2)nc2ccccc21,11%,i,16%,i,-13%,-17%
O=C(Nc1cccc(F)c1)N1CC2(CCNCC2)C1,x,x,x,x,8.2µM*,8.2µM*
CC(C)c1cccc(O)c(=O)c1,-22%,u,-21%,i,22µM*,6.5µM*!
CCc1ccc(NC(=O)c2ccc(F)c(S(=O)(=O)N3CCC4(CC3)OCCO4)c2)cc1,x,x,x,x,21µM*,u
O=C(c1ccc2nc3ccc(Cl)cc3c(=O)n2c1)N1CCC2(CC1)OCCO2,-1%,i,11%,21µM*,-11%,-28%
Cc1ncoc1C(=O)NCC1=C(c2ccc(S(C)(=O)=O)cc2)C[C@@H]2CC[C@H]1N2Cc1ccco1,5%,u,4%,i,4%,2%
CN1CCN(c2ccc(C(F)(F)F)cc2N)CC1,12%,i,5%,i,-10%,-6%
Cc1nn(Cc2ccccc2)c(Cl)c1C(=O)OCC(=O)N1CCCC1,0%,i,12%,i,-1%,-3%
CCC(c1nnnn1-c1ccc(OC)cc1)N1CCC(n2c(=O)[nH]c3ccccc32)CC1 (stereo unspecified),2%,i,1%,i,u,u
O=P(N1CCCCCC1)(N1CCCCCC1)N1CC1,-6%,x,0%,x,-14%,u

# Screens as filed in PubChem.
